According to PubChem BioAssay AID1159580 (chemical genetic matrix, 2015):
“And” between values parts separate entries of the source, which are not always exact repeats. Identical values can stand only once. Among all 5,500 compounds or so, about 2,000 (36%) were called active. Inconclusive results (about 18%) are left out. Rule as the data show it: active = normalized growth mostly below about 0.91 (no sharp cut-off); inconclusive = no clear call, values can overlap the other calls; inactive = mostly above about 0.92. The list shows a part of the results.

Experiment: chemical genetic growth profiling, strain panel (AID 1159580);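 also: tested at 20 µM; growth read once vehicle control cultures reached saturation at 30 °C; 1 = growth at the plate median or of vehicle wells; lower values mean less growth of the strain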
Conditions: S. cerevisiae deletion strains, growth OD

Measured: normalized growth

CC(=O)O[C@H]1C[C@@H](OC(C)=O)C(C)(C)C2CC(=O)[C@]3(C)C(CC[C@@]4(C)[C@H](C(=O)O)OC(=O)C5OC543)[C@]21C (stereo partly specified)
inactive: locus YAL021C, strain ccr4, hits give low values 0.96 | locus YAL026C, strain drs2, hits give low values 0.98 | locus YAL030W, strain snc1, hits give low values 1.02 | locus YBL061C, strain skt5, hits give low values 0.995 | locus YBR009C, strain hhf1, hits give low values 0.988 | locus YBR021W, strain FUR4, hits give low values 1.03 | locus YBR023C, strain chs3, hits give low values 1.01 | locus YBR171W, strain sec66, hits give low values 0.984 | locus YBR229C, strain ROT2, hits give low values 0.964 | locus YBR231C, strain swc5, hits give low values 0.988 | locus YBR279W, strain paf1, hits give low values 1.01 | locus YCL011C, strain gbp2, hits give low values 0.982 | locus YCL016C, strain dcc1, hits give low values 0.974 | locus YCL029C, strain bik1, hits give low values 0.979 | locus YCL061C, strain MRC1, hits give low values 0.987 | locus YCL069W, strain vba3, hits give low values 0.991 | locus YCR088W, strain abp1, hits give low values 1 | locus YDL005C, strain med2, hits give low values 0.966 | locus YDL035C, strain GPR1, hits give low values 0.977 | locus YDL040C, strain nat1, hits give low values 0.995 | locus YDL074C, strain BRE1, hits give low values 1.04 | locus YDL101C, strain DUN1, hits give low values 0.991 | locus YDL134C, strain PPH21, hits give low values 1.05 | locus YDL185W, strain tfp1, hits give low values 0.965 | locus YDL192W, strain arf1, hits give low values 0.968 | locus YDR001C, strain nth1, hits give low values 0.994 | locus YDR069C, strain doa4, hits give low values 0.994 | locus YDR101C, strain arx1, hits give low values 0.983 | locus YDR137W, strain rgp1, hits give low values 0.991 | locus YDR159W, strain sac3, hits give low values 1.03 | locus YDR162C, strain NBP2, hits give low values 1.01 | locus YDR195W, strain ref2 0.936 | locus YDR297W, strain sur2, hits give low values 0.993 | locus YDR318W, strain mcm21, hits give low values 0.987 | locus YDR334W, strain swr1, hits give low values 0.976 | locus YDR335W, strain msn5, hits give low values 0.987 | locus YDR388W, hits give low values 0.989 | locus YDR392W, strain spt3, hits give low values 1 | locus YDR502C, strain sam2, hits give low values 1.02 | locus YEL003W, strain gim4, hits give low values 0.994 | locus YEL037C, strain rad23, hits give low values 0.995 | locus YEL061C, strain CIN8 (second series), hits give low values 0.993 | locus YEL061C, strain CIN8, hits give low values 0.979 | locus YER015W, strain faa2, hits give low values 0.987 | locus YER016W, strain bim1, hits give low values 0.987 | locus YER110C, hits give low values 0.979 | locus YER111C, strain swi4, hits give low values 0.987 | locus YER155C, strain BEM2 (second series), hits give low values 0.992 | locus YER155C, strain BEM2, hits give low values 0.996 | locus YER167W, strain BCK2, hits give low values 0.988 | locus YFR010W, strain ubp6, hits give low values 1.02 | locus YGL078C, strain dbp3, hits give low values 1.02 | locus YGL086W, strain mad1, hits give low values 1 | locus YGL167C, strain pmr1, hits give low values 0.993 | locus YGL173C, strain kem1, hits give low values 0.997 | locus YGL227W, strain vid30, hits give low values 0.993 | locus YGL240W, strain doc1, hits give low values 0.974 | locus YGL248W, strain PDE1, hits give low values 1.01 | locus YGL253W, strain hxk2, hits give low values 0.988 | locus YGR135W, strain pre9, hits give low values 1.06 | locus YGR252W, strain gcn5, hits give low values 1.07 | locus YHR013C, strain ard1, hits give low values 0.97 | locus YHR027C, strain rpn1, hits give low values 0.988 | locus YHR030C, strain SLT2, hits give low values 0.981 and 1.01 | locus YHR079C, strain IRE1 (second series), hits give low values 0.983 | locus YHR079C, strain IRE1, hits give low values 1.03 | locus YHR094C, strain hxt1, hits give low values 0.992 | locus YHR129C, strain ARP1, hits give low values 0.987 | locus YHR142W, strain chs7, hits give low values 0.98 | locus YHR200W, strain rpn10, hits give low values 1.02 | locus YIL066C, strain RNR3, hits give low values 0.957 | locus YIL073C, strain SPO22, hits give low values 0.996 | locus YIL125W, strain kgd1, hits give low values 0.992 | locus YIR030C, strain dcg1, hits give low values 0.986 | locus YJL092W, strain hpr5, hits give low values 0.994 | locus YJL095W, strain BCK1 (second series), hits give low values 0.983 | locus YJL095W, strain BCK1, hits give low values 1.08 and 1.01 | locus YJL115W, strain asf1, hits give low values 0.978 | locus YJL129C, strain trk1, hits give low values 0.987 | locus YJL134W, strain LCB3, hits give low values 0.978 | locus YJL154C, strain vps35, hits give low values 0.978 | locus YJL164C, strain tpk1, hits give low values 1.02 | locus YJL166W, strain qcr8, hits give low values 0.977 | locus YJL168C, strain set2, hits give low values 0.996 | locus YJL187C, strain SWE1 (second series), hits give low values 1.01 | locus YJL187C, strain SWE1, hits give low values 0.984
